Test results reported in ChEMBL document CHEMBL4513141, “CO-ADD screening of NIH (USA) - Clinical Collection” (2021).
Entries with a potency or affinity are not part of this list.

Key:
Staphylococcus aureus = settings: Concentration 20 uM; ASSAY_TEST Inhibition of Bacterial Growth; detection method Absorption (OD600); MEDIA CAMHB; plate type 384well; NBS; CORNING #3640; time 18 hr
Escherichia coli = settings: Concentration 20 uM; ASSAY_TEST Inhibition of Bacterial Growth; detection method Absorption (OD600); MEDIA CAMHB; plate type 384well; NBS; CORNING #3640; time 18 hr

Row | SMILES | Inhibition (Staphylococcus aureus) | Inhibition (Escherichia coli)
1 | Nc1nc(F)nc2c1ncn2[C@@H]1O[C@H](CO)[C@@H](O)[C@@H]1O [FLUDARABINE] | 11.26% | 42.2%
2 | CCC(COC(=O)c1cc(OC)c(OC)c(OC)c1)(c1ccccc1)N(C)C.O=C(O)/C=C\C(=O)O (stereo unspecified) | 4.02% | 7.24%
3 | CN1[C@@H]2CC[C@H]1CC(OC(=O)C(CO)c1ccccc1)C2 (stereo partly specified) | 1.53% | -5.78%
4 | C#C[C@]1(O)CC[C@H]2[C@@H]3CCC4=CC(=O)CC[C@@H]4[C@H]3CC[C@@]21C [NORETHINDRONE] | -0.74% | 4.04%
5 | Cc1cc(NS(=O)(=O)c2ccc(N)cc2)no1 [SULFAMETHOXAZOLE] | -14.52% | 28.59%
6 | CC[C@@H](C(N)=O)N1CCCC1=O | 18.53% | 0.96%
7 | C[N+]1(C)CCC(OC(=O)C(O)(c2ccccc2)C2CCCC2)C1.[Br-] (stereo unspecified) [GLYCOPYRRONIUM BROMIDE] | 11.8% | 
8 | CN(C)CCc1c[nH]c2ccc(Cn3cncn3)cc12.O=C(O)c1ccccc1 [RIZATRIPTAN BENZOATE] | 12.43% | -5.47%
9 | Oc1ncnc2[nH]ncc12 [ALLOPURINOL] | 15.53% | 6.23%
10 | C[N+]1(C)CCN(c2ccccc2)CC1.[I-] [DIMETHYLPHENYLPIPERAZINIUM IODIDE] | 11.69% | 3.59%
11 | CC(C)C(=O)Nc1ccc([N+](=O)[O-])c(C(F)(F)F)c1 [FLUTAMIDE] | 10.52% | 4.1%
